Compound activity deposited in PubChem by National Center for Advancing Translational Sciences (NCATS).
VACV mCherry inh: vaccinia inhibition (mCherry reporter); Vaccinia virus mCherry reporter infection, fluorescence; Potency, µM (series often up to 36.5 µM), inactives show at the highest dose activity change, negative = inhibition, most hits filed as inhibitors; 310,000 compounds, 0.63% hits; calls by dose curve; tested in A549 cells; also: potency is read from the fitted curve at half-maximal effect; nearly all actives have a fitted effect of over 35% in size
LASV entry inh: blocks Lassa virus binding to or entry into cells. 300,000 compounds, 1.2% hits. Lassa virus pseudotype entry inhibition, cell reporter. AID 540256. Potency, µM (highest dose often 37.9 µM), without a hit: at the highest dose activity change, negative = inhibition, hits mostly inhibitors; calls by dose curve; tested in HEK293 cells; also: potency is read from the fitted curve at half-maximal effect; nearly all actives have a fitted effect of over 50% in size
Marburg entry inh: Marburg virus entry inhibition; 300,000 compounds, 1.8% hits; Marburg virus pseudotyped entry inhibition, cell reporter; Potency, µM (top dose mostly 37.8 µM), for inactives: at the highest dose activity change, negative = inhibition, actives largely listed as inhibitors; calls by dose curve; tested in HEK293 cells; also: potency is read from the fitted curve at half-maximal effect
VACV Venus inh: vaccinia inhibition (Venus reporter); Vaccinia virus Venus reporter expression, fluorescence; Potency, µM (titrated, usually from 36.5 µM), for inactives: at the top dose activity change, negative = inhibition, actives largely listed as inhibitors; 330,000 compounds, 0.46% hits; calls by dose curve; tested in A549 cells; also: potency is read from the fitted curve at half-maximal effect; nearly all actives have a fitted effect of over 30% in size
FMDV antiviral: foot and mouth disease virus antiviral activity; FMDV antiviral cell-based qHTS; Potency, µM (series often up to 57.9 µM), for inactives: at the top dose activity change, negative = inhibition, hits mostly inhibitors; 410,000 compounds, 1.2% hits; AID 1159524; calls by dose curve; tested in HEK293T cells; also: read-out not given here; potency is read from the fitted curve at half-maximal effect; nearly all actives have a fitted effect of over 45% in size
HCMV inh: human cytomegalovirus inhibition; HFF cells, HCMV-luciferase reporter, 72 h; stronger effect = lower value; activity change, negative = inhibition, % at 57.5 µM; 410,000 compounds, 4.5% hits; AID 1259415; in the data active = activity change below about -60%; inconclusive = no clear call, values can overlap the other calls; inactive = above about -39%
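HFF cells seeded 16 h at 37C, treated with compounds, infected with luciferase-reporter HCMV at MOI 1 PFU/cell; luciferase read at 72 h post infection, normalized to buffer-only and Salinomycin controls.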
Numbers without * were called inactive; i = inactive; ? = inconclusive; · = no result given; ! = a repeat was not active; [ ] = another dose, or the depositor's remark. A selection: hits, their analogues and other compounds. The true share with any hit is near 6.5%. % is scaled to controls: 0 for no effect and ±100 for the full control effect.

SMILES	VACV mCherry inh	LASV entry inh	Marburg entry inh	VACV Venus inh	FMDV antiviral	HCMV inh
Oc1ccccc1Nc1nc(NCC2CCCO2)c2ccccc2n1 (configuration not stated)	·	?	15µM*	·	?	-12
CCOc1ccc(S(=O)(=O)/N=C(\N)c2ccccc2)cc1	?	13µM*	0%[46.1 µM]	-7%	-13%	-39
CCOc1ccc2ncc3c(-c4cccc(OC)c4)nn(-c4ccccc4)c3c2c1	?	-11%[46.1 µM]	?	?	-27%	-29
Cc1cccc(N2C(=O)CSC23C(=O)N(C)c2ccccc23)c1 (configuration not stated)	-12%	6%[46.1 µM]	·	2%	4%	-1
Cc1ccc2[nH]c(=O)c3cc(C(=O)NCCC(C)C)sc3c2c1	·	·	·	·	-27%	-19
CCCCC(Sc1nc2cc3c(cc2c(=O)n1CCCC(=O)NCc1ccc(OC)cc1)OCO3)C(=O)OCC (configuration not stated)	?	-10%[46.1 µM]	·	?	26%	-27
C[C@H]1CC[C@H]2C(=O)N(Cc3ccccc3)C[C@@H](O)CN2[C@H]1c1ccc(Br)cc1	·	·	-33%[14.2 µM]	·	·	·
CCc1ccc2occ(CC(=O)Nc3c(C(=O)c4ccc(F)cc4)oc4ccccc34)c2c1	-9%	-3%[46.1 µM]	5%[46.1 µM]	-16%	-14%	1
O=C(Nc1ccc(-c2ccccc2)cc1)c1ccco1	-3%	0%[46.1 µM]	?	-14%	-6%	-64*
Cn1c(=S)[nH]c2sc3c(c2c1=O)CCC(C(C)(C)C)C3 (configuration not stated)	·	·	·	·	·	-95*
CCOC(=O)N1CCc2c(sc3c2C(=O)NC(c2ccc(N(C)C)cc2)N3)C1 (configuration not stated)	-22%[7.34 µM]	?	?	-18%[7.34 µM]	0%	-14
CCC(=O)NC(c1cc(Cl)c2ccccc2c1O)C(C)C (configuration not stated)	·	·	·	·	0%	-35
O=C(/C=C/c1ccc(O)c(O)c1)O[C@@H]1C[C@](O)(C(=O)O)C[C@@H](O)[C@H]1O	-7%	·	·	-9%	-20%	-60*!
Cc1ccccc1N(C(=O)c1snc(C(N)=O)c1N)C(C(=O)NC1CCCC1)c1ccco1 (configuration not stated)	?	?	-13%[46.1 µM]	-15%	-6%	-21
O=C1c2sc3nc4ccccc4n3c2C(=O)N1c1ccccc1Cl	-19%[1.46 µM]	27%	-21%	-14%	-30%	-13
COc1ccc(N2CCN(C(=O)c3cccn3-c3nnc(N4CCCC4)s3)CC2)cc1	-11%	-2%[46.1 µM]	·	-6%	10%	0
COc1ccccc1-c1csc(NC(=O)c2ccc(N3C(=O)CCC3=O)cc2)n1	·	·	·	·	18µM*	32
Cc1ccc([C@H]2C(C#N)=C(N)Oc3cc(C)oc(=O)c32)o1	4%	-3%	5%[46.1 µM]	4%	25µM*	17
COc1ccc(Cl)cc1NC(=O)CSc1nccn1-c1ccc(Cl)cc1	-7%	-27%[46.1 µM]	·	-20%	?	-82*
O=C(CCCc1c[nH]c2ccccc12)Nc1ncccc1O	·	·	·	·	-15%	-88*
CCOC(=O)C1CCCN(Cc2nc(N)nc(Nc3ccc(Cl)cc3)n2)C1 (configuration not stated)	-21%	-8%	7.1µM*	-23%	28µM*	?
Cc1ccc(S(=O)(=O)N/N=C\c2ccccc2OCc2ccccc2)cc1	-27%	?	?	?	·	-74*
O=[N+]([O-])c1ccc(N/N=C/c2sc(N3CCOCC3)nc2-c2ccccc2)c(S(=O)(=O)Nc2ccc(Cl)cc2)c1	·	·	·	·	?	-88*
O=C(Nc1nc(-c2ccc(-c3ccccc3)cc2)cs1)C1=COCCO1	?	-8%	?	?	-5%	-64*
COC(=O)C1=C(CS(=O)(=O)c2ccc(C)cc2C)NC(=O)NC1c1ccc(C)cc1 (configuration not stated)	-14%	-19%[46.1 µM]	-19%[46.1 µM]	-1%	-17%	-21
SMILES	VACV mCherry inh	LASV entry inh	Marburg entry inh	VACV Venus inh	FMDV antiviral	HCMV inh
COc1ccc(NC2Oc3cc4c(cc3C(c3cc(OC)c(OC)c(OC)c3)C2C)OCO4)cc1 (configuration not stated)	?	?	?	?	-23%	-77*
CCC(Oc1ccc(F)cc1)C(=O)Nc1nc(-c2ccc(F)cc2)ns1 (configuration not stated)	?	?	?	?	-19%	-98*
N/C(Cc1ccc(Cl)cc1)=N\OC(=O)CCc1ccccc1	i	·	·	-19%	-20%	18
COc1ccc(Nc2nc(NC(C)(C)C)nc(N3CCCC3)n2)c(OC)c1	·	-21%	5.2µM*	·	?	-89*
Brc1ccc(N=Nc2ccc3ccccc3n2)cc1	-1%	1.1µM*	?	-3%	10µM*	?
Oc1ccc(F)c2cccnc12	-6%	20%	?	-16%	0%	-28
Cc1oc(-c2ccc(Cl)cc2)nc1CN1CCCC(C(=O)NCc2ccc(Cl)cc2)C1 (configuration not stated)	-21%	10%[46.1 µM]	9%[46.1 µM]	-16%	35µM*	6
CCOc1ccc(Nc2ccnc3cc(Cl)ccc23)cc1	·	·	·	·	-16%	-62*
O=C(C#Cc1ccccc1)Nc1cccc(F)c1	3.5µM*	11µM*	?	?	33%	-104*
COc1ccc(/C=N/NC(=O)c2ccc(N3CCCC3=O)cc2)cc1	i	?	-13%[46.1 µM]	6%	0%	-22
C[C@]12c3[nH]c4ccccc4c3CCN1C(=O)C(CC(=O)NCC13CC4CC(CC(C4)C1)C3)C[C@@H]2C(=O)N1CCOCC1 (some centres not stated)	-4%	·	·	?	?	-38
CCOC(=O)NNc1ccc2nonc2c1[N+](=O)[O-]	i	?	11µM*	0%	-25%	·
CC(/C=C/c1ccccc1)=N\Nc1nc(C)cc(C)n1	-17%	23%	0%	-12%	35%	-15
COC(=O)c1cn(-c2ccccc2)nc1-c1ccc(OC)cc1	-12%	·	·	-22%	16%	-32
COc1ccc(OC)c2[nH]c(C(=O)N/N=C/c3ccccc3O)cc12	?	·	·	?	?	-93*
CN(c1cccc(NC(=O)c2ccc(N(C)S(=O)(=O)c3ccccc3)cc2)c1)S(C)(=O)=O	·	?	16µM*	·	14µM*	-72*
CCOC(=O)c1csc(N)c1-c1ccc([N+](=O)[O-])cc1	·	·	·	·	-16%	-71*
COc1ccccc1NS(=O)(=O)c1cc(NC(=O)c2ccncc2)ccc1N1CCCC1	-11%	?	11µM*	-19%	43%	-36
O=C(Cn1nc(CNc2ccc(Cl)cc2)[n+]2c1CCCCC2)c1ccc(Br)cc1	-6%	14%	-1%	2%	0%	15
CC(C)[C@@H]1Cc2[nH]c(=S)[nH]c(=O)c2[C@H](C)O1	38%	·	·	0%	-20%	3
CCOc1cc(CNCCSc2nnnn2C)ccc1OCc1ccc(Cl)cc1Cl	?	-5%[46.1 µM]	?	-28%	?	-99*
